The source of these data is ChEMBL document CHEMBL4513216, “Probing the Open Global Health Chemical Diversity Library for Multistage-Active Starting Points for Next-Generation Antimalarials” (ACS Infect Dis, 2020).

Among all 68,000 compounds or so, about 2,700 (4%) showed an effect of 50% or more. This is one part of a sample in which strong results are shown more often than they occur.

This assay concerns Plasmodium berghei. The experiment in a line: Screen against P. berghei liver stage (PbLuc), transformed with Luciferase, at 2uM. It is filed as functional, HepG2. To be noted: tested at 2 uM.
Turning to `Cc1nn(C)c(Oc2ccc(Cl)cc2)c1CN1CCOC(CN)C1` (stereo unspecified), the INHIBITION came out at 48.21%. Take `O=C([C@@H]1C[C@@H]2CCN(CCc3ccccc3)C[C@H]2O1)N1CCCC1`: the INHIBITION is on record as 14.94%. As to `CSCCCNc1ncnc2cccc(F)c12`, the INHIBITION worked out at 28.79%. As for `Cc1cc(NS(=O)(=O)c2ccc(Cl)s2)ccc1-n1cccc1C(=O)O`, the INHIBITION amounted to 31.15%. Next, `N[C@H]1CN(C(=O)Cc2cc(F)cc(Cl)c2)C[C@@H]1C1CC1`: 55.39%. As to `COc1ccccc1[C@@H]1CN(Cc2c(C)noc2C)C[C@H]1C(=O)O`, the INHIBITION amounted to 68.39%. For the compound `O=C(NCCCc1nc(=O)[nH][nH]1)Nc1ccc(Cl)cc1`, the INHIBITION is 23.64%. Next, `Cc1ccc(N2C[C@H](C(=O)NCC3CC3)[C@@H]3CCO[C@@H]3C2)nn1`: -2.72%.

With `CC(=O)N1Cc2ccccc2C[C@H]1C(=O)N(C)CCc1ccccn1`, the INHIBITION was found to be 8.73%. Next, `Cc1cccc(OCCNC(=O)CN2CCc3cncnc3C2)c1`: 51.94%. Next, `O=S(=O)(c1c(Cl)nc2sccn12)N1CCC2(CCNCC2)C1`: 27.17%; `COc1cc(N2C[C@@H](C)[C@](O)(C3CC3)C2)nc(N)n1`: 56.12%. Turning to `N[C@H]1CN(C(=O)c2ccccc2OCc2ccccc2)C[C@@H]1C1CC1`, the INHIBITION is 13.86%. For the compound `CN(C)C(=O)c1ccc2ccc(N3CCN(CC4CC4)CC3)n2c1`, the INHIBITION was 19.96%.

For `CC(=O)Nn1ccc2c(nnc3c(-c4ccc(F)cc4)cnn32)c1=O`, the INHIBITION is recorded as -27.89%. Regarding `CN(Cc1ccc(F)cc1F)CC(C)(CO)CO`, the INHIBITION is 38.67%. Next, `COCc1nn(C(C)C)c2c1CCN(Cc1ccsc1)C2`: 23.43%; `CSCCCN1CCC(c2nnc(Cn3ccnc3)n2C2CC2)CC1`: 54.29%.

As for `CCn1nnc2c1C(COCCN(C)C)CN(S(=O)(=O)CC)C2` (stereo unspecified), the INHIBITION is on record as 29.19%. Next, `CC(C)c1cc(=O)[nH]c(-n2nc(C3CC3)cc2N)n1`: 16.98%.

In the case of `Cc1ccnn1CC(=O)N(C)Cc1cnn(-c2ccccc2)c1`, the INHIBITION is 60.67%. `CC(C)COC[C@H]1CC[C@H]2[C@H](CCN2C(=O)c2ccncc2F)O1`: the INHIBITION is recorded as 55.49%. As to `CC(C)Cn1cncc1CNC1CCSC1` (stereo unspecified), the INHIBITION is recorded as -18.33%.

As for `O=C(Nc1cc(C(F)(F)F)c[nH]c1=O)c1ccco1`, the INHIBITION is on record as 56.67%. Next, `FC(F)(F)c1ccnc(N2CCC(c3nccn3CC3CC3)CC2)n1`: -0.62%; `CN(C)c1ccc(CN(CCCn2ccnc2)Cc2c[nH]cn2)cc1`: 18.15%; `CS(=O)(=O)CCCC(=O)Nc1cc(-c2cccc(F)c2F)n[nH]1`: -5.98%. Next, `CN1C(=O)Cc2cc(-c3csc(CCN4CCOC4=O)n3)ccc21`: -35.62%; `CNC(=O)CN1CCOCC12CCN(CCc1ccccc1)CC2`: 53.08%. As for `CCC(CC)NC(=O)c1ncn2c1CN(CC)S(=O)(=O)c1ccccc1-2`, the INHIBITION was 14.52%.

`Cc1cccc(-c2ccc(C(=O)NCC3CCCOC3)c(=O)[nH]2)c1` (stereo unspecified): the INHIBITION is on record as -9.49%. Next, `CCn1ccnc1CN1CCN(C(C)C)CC1C` (stereo unspecified): -49.57%; `Nc1ncc(-c2cccc(NC(=O)[C@@H]3CCCCN3)c2)cn1`: 14.95%; `Cc1cnn(CCNCc2nc(CNC(=O)c3ccccc3)no2)c1`: 47.23%. Turning to `Cc1noc([C@]23COC[C@H]2CN(C(=O)Cc2ccsc2)C3)n1`, the INHIBITION was found to be 15.36%. For the compound `COc1ccc(Cc2noc(-c3ccc(NC(C)CO)nc3)n2)cc1` (stereo unspecified), the INHIBITION was 43.44%. Next, `O=C(O)c1sccc1Oc1ccc(NC(=O)C2CC2)cc1`: 19.62%. For the compound `COc1ccccc1C(C)(C)NC(=O)Nc1ccc(F)c(C(N)=O)c1`, the INHIBITION is reported as 20.21%. On to `CS(=O)(=O)c1ccccc1NC(=O)N[C@@H]1c2ccccc2C[C@@H]1O`, for which the INHIBITION was determined as -11.32%. With `COc1ccc2c3c1CN(C(C)=O)CC3=CC(C)(C)CO2`, the INHIBITION is 22.01%. With `O=C(Cc1c[nH]c2ccccc12)N1CCC(Nc2cccnn2)CC1`, the INHIBITION was -32.2%.

In the case of `Cc1ccc(Oc2ncccc2C(=O)N(C)CCCN(C)C)c(C)c1`, the INHIBITION came out at 32.85%. In the case of `OCCN(Cc1ccccc1)Cc1nc(-c2ccc3c(c2)OCO3)no1`, the INHIBITION came out at -48.83%.

Take `COc1cccc(CN(C)Cc2[nH]c3ccccc3c2C)c1O`: the INHIBITION came to 33.32%. Turning to `Cn1cccc1C(=O)NC[C@H]1C[C@@H]2CN(C(=O)c3ccco3)C[C@@H]2O1`, the INHIBITION amounted to 6.8%. Next, `O=C(NC1CC1)N1CCN(c2cnccn2)CC1`: 11.24%; `CCc1nn(C)c(CC)c1CNC(=O)Nc1cccc2c1CCN2C`: -1.56%. As to `CC(Cc1ccco1)NC(=O)Nc1ccc(N2CCCC2)nc1` (stereo unspecified), the INHIBITION amounted to 5.91%. As for `O=C(c1nc(Cc2c[nH]c3ccccc23)no1)N1CCCC1`, the INHIBITION was determined as 70.87%. Regarding `O=C(c1nc(Cc2c[nH]c3ccccc23)no1)N1CCCCC1`, the INHIBITION was -7.02%. With `O=C(Cc1c[nH]c2ccccc12)N1CCN(C(=O)c2ccoc2)CC1`, the INHIBITION is given as 54.49%.
